The values below come from PubChem BioAssay (EPA / NIEHS).

Results filed as inconclusive are left out. The source made the active and inactive calls. How the source made its calls: active means hit-call score of the fitted dose curve at least 0.9, where 1 is the maximum; inconclusive means response in the unintended direction; inactive means score below 0.9.

Broadly, the AC50 is the concentration giving half of the maximal activity seen.

In test [1] the target is human Beta-secretase (BACE), BACE1 (gene 23621) (UniProt P56817). Description: NVS_ENZ_hBACE: NovaScreen (NVS) Enzymatic Assay for human Beta-secretase (BACE) (AID 2283140).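 Further: hits are inhibitors that reduce fluorescent substrate signal versus DMSO.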 Put shortly: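 Enzyme from SF9 cells was incubated 1 hour with compound and fluorogenic substrate, activity read by fluorescence. Single-concentration duplicates at 25 uM preceded concentration-response follow-up; fitting relative to DMSO baseline.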

Test [2] deals with human AMP-activated Protein Kinase, alpha 1 (AMPKa1), PRKAA1 (gene 5562) (UniProt Q13131). Description: NVS_ENZ_hAMPKa1: NovaScreen (NVS) Enzymatic Assay for human AMP-activated Protein Kinase, alpha 1 (AMPKa1) (AID 2283130). Put shortly: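 Compounds were screened in duplicate at 25 uM, and those reaching ~30% inhibition were titrated up to 50 uM. The enzyme was recombinant human AMPKα1, and kinase turnover was read by fluorescence/mobility shift 1 h post-dosing as loss of signal versus DMSO.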

Test [3] concerns the target human Caspase 2 (CASP2), CASP2 (gene 835) (UniProt P42575). Description: NVS_ENZ_hCASP2: NovaScreen (NVS) Enzymatic Assay for human Caspase 2 (CASP2) (AID 2283135). In a few lines: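 Single-point duplicate testing at 25 uM preceded concentration series topping at 50 uM. Activity of the recombinant E. coli-derived protease was followed by fluorescent substrate cleavage 1 h post-dosing, relative to DMSO.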

Test [4] concerns the target Cytochrome P450 2C19 (Homo sapiens) (UniProt P33261). As to the kind of experiment: NVS_ADME_hCYP2C19: NovaScreen (NVS) CYP450-related Enzyme Activity (ADME) Assay for human CYP2C19 (AID 2283113).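 Further: potency for inhibition seen as loss of fluorescent signal.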 Put shortly:
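Recombinant insect-cell-expressed enzyme, fluorescent substrate, 1 h after chemical addition, fluorescence intensity. Baseline = acetonitrile vehicle; activity scored as signal loss. Primary HTS single concentration 10 uM, duplicate; actives retested in concentration series.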

Test [5] has as its target human CYP2D6, CYP2D6 (gene 1565) (UniProt P10635). Description: NVS_ADME_hCYP2D6: NovaScreen (NVS) CYP450-related Enzyme Activity (ADME) Assay for human CYP2D6 (AID 2283107). Put shortly:
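Fluorescence intensity read 1 h post-dosing; insect-cell-expressed recombinant protein with fluorogenic substrate, no cells. Activity is scored as signal loss relative to acetonitrile baseline, first at a single 10 uM concentration in duplicate, then as concentration series for confirmed actives.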

For test [6], the target named is human Caspase 5 (CASP5), CASP5 (gene 838) (UniProt P51878). As to the kind of experiment: NVS_ENZ_hCASP5: NovaScreen (NVS) Enzymatic Assay for human Caspase 5 (CASP5) (AID 2283137). In a few lines: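 Loss of fluorescent signal versus DMSO scored for E. coli-derived human CASP5 cleaving a fluorescent substrate, 2 h post-dosing; compounds first tested at 25 uM in duplicate, hits rerun in concentration series with 50 uM top concentration.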

Test [7] addresses human CYP2C9, CYP2C9 (gene 1559) (UniProt P11712). Description: NVS_ADME_hCYP2C9: NovaScreen (NVS) CYP450-related Enzyme Activity (ADME) Assay for human CYP2C9 (AID 2283108). In a few lines: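 Recombinant human CYP2C9 expressed in SF9 cells, fluorogenic substrate, fluorescence read 0.75 h after dosing. Chemicals first run in duplicate at 10 uM, with actives followed in concentration series; loss of signal versus acetonitrile baseline.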

Test [8] concerns the target Cytochrome P450 3A4 (Homo sapiens) (UniProt P08684). As to the kind of experiment: NVS_ADME_hCYP3A4: NovaScreen (NVS) CYP450-related Enzyme Activity (ADME) Assay for human CYP3A4 (AID 2283110). In a few lines: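 Recombinant CYP3A4 from insect cells, fluorescence enzyme read-out, 0.33 h after chemical addition. Acetonitrile = negative control/baseline. Primary HTS: 10 uM in duplicate; actives re-tested in concentration series.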

Test [9] has as its target Caspase-1 (Homo sapiens) (UniProt P29466). Description: NVS_ENZ_hCASP1: NovaScreen (NVS) Enzymatic Assay for human Caspase 1 (CASP1) (AID 2283132). In a few lines:
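Compounds were first tested in duplicate at 25 uM, with follow-up concentration series up to 50 uM. The bacterially expressed enzyme was read by fluorescence at 1 h post-dosing. Signal loss versus DMSO baseline indicates reduced enzyme activity.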

Test [10] deals with human Caspase 10 (CASP10), CASP10 (gene 843) (UniProt Q92851). As to the kind of experiment: NVS_ENZ_hCASP10: NovaScreen (NVS) Enzymatic Assay for human Caspase 10 (CASP10) (AID 2283133). In a few lines: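 Fluorescence-intensity enzyme read-out of E. coli-expressed CASP10 activity, 1 h after compound. Single-point duplicates at 25 uM preceded concentration-response testing (top 50 uM) of hits; inhibition expressed as signal loss versus DMSO.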

The target in test [11] is human AKT serine/threonine Kinase 1 (AKT1), AKT1 (gene 207) (UniProt P31749). Description: NVS_ENZ_hAKT1: NovaScreen (NVS) Enzymatic Assay for human AKT serine/threonine Kinase 1 (AKT1) (AID 2283138). In a few lines: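 Screening first at 25 uM (duplicate), with threshold-passing chemicals re-tested in concentration series to a 50 uM maximum. Kinase activity read by fluorescence with mobility-shift separation of substrate and product, 1 h after dosing, DMSO baseline.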

The target in test [12] is human AKT serine/threonine Kinase 2 (AKT2), AKT2 (gene 208) (UniProt P31751). As to the kind of experiment: NVS_ENZ_hAKT2: NovaScreen (NVS) Enzymatic Assay for human AKT serine/threonine Kinase 2 (AKT2) (AID 2283141). Put shortly:
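Cell-free fluorescence/electrophoretic mobility shift readout of recombinant human AKT2 activity, 1 h after chemical dosing. Duplicate primary screen at 25 uM, then singleton concentration-response up to 50 uM; loss of signal versus DMSO baseline.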

The target in test [13] is human Acid Phosphatase 1 (ACP1), ACP1 (gene 52) (UniProt P24666). As to the kind of experiment: NVS_ENZ_hACP1: NovaScreen (NVS) Enzymatic Assay for human Acid Phosphatase 1 (ACP1) (AID 2283136). In a few lines:
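Cell-free fluorescence read-out of phosphatase activity, substrate and product separated by mobility shift, taken 1.5 h after compound addition; protein produced in Sf9. Single 25 uM duplicate screen, followed by concentration series for actives, scored as signal loss relative to DMSO.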

Chain of human Caspase 5 (CASP5), CASP5 (gene 838) (P51878 whole entry, looked up): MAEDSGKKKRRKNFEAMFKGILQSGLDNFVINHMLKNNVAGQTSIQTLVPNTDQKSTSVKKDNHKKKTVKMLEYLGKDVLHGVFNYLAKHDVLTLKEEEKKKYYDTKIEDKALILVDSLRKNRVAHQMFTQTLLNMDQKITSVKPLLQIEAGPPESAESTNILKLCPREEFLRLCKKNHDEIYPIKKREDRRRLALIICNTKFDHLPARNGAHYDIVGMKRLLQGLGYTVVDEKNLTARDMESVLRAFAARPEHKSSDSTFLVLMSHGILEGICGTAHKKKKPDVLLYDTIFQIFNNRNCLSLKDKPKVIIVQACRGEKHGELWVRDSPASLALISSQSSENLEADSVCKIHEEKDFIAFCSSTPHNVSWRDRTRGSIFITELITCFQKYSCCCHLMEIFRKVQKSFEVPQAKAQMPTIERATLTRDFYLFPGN
Chain of human Caspase 2 (CASP2), CASP2 (gene 835) (P42575 whole entry, looked up): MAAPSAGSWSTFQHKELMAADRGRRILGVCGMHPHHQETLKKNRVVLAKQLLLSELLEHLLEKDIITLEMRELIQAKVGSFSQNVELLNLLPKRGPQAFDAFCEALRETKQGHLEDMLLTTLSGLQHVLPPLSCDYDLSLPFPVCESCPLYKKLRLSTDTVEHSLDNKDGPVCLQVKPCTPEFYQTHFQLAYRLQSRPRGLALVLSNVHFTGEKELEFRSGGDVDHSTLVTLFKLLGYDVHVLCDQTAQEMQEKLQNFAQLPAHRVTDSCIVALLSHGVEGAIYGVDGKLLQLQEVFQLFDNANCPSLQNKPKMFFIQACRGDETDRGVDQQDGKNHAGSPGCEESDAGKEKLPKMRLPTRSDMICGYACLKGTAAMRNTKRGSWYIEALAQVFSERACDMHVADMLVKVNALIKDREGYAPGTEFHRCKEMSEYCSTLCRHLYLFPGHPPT
Chain of human Beta-secretase (BACE), BACE1 (gene 23621) (P56817 whole entry, looked up): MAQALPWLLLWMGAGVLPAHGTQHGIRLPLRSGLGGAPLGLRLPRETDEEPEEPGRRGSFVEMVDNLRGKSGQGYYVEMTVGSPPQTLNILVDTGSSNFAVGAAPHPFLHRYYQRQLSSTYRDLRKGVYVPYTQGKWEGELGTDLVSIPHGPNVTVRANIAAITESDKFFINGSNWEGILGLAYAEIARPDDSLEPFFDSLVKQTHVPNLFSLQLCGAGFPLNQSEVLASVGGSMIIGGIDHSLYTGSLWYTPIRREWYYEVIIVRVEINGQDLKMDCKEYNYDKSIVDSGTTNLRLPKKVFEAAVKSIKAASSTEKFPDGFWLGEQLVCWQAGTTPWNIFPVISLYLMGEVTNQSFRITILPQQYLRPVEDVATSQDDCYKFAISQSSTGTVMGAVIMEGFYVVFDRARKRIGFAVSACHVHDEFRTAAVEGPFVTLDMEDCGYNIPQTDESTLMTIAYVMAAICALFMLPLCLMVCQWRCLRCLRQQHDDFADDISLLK
Chain of human CYP2D6, CYP2D6 (gene 1565) (P10635 whole entry, looked up): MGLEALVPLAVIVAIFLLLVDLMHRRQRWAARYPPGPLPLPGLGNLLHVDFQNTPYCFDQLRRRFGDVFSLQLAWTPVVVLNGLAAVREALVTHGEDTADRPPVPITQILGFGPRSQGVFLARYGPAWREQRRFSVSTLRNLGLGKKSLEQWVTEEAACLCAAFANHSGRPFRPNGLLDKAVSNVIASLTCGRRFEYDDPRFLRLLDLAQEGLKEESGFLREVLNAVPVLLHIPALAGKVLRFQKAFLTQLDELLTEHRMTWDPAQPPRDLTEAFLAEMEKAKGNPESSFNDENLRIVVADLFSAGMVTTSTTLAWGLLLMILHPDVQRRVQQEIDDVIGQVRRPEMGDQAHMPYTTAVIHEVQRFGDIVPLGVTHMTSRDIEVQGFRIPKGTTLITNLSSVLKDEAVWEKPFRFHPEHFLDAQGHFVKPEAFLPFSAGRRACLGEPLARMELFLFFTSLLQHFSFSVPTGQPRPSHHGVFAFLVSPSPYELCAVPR
Chain of human CYP2C9, CYP2C9 (gene 1559) (P11712 whole entry, looked up): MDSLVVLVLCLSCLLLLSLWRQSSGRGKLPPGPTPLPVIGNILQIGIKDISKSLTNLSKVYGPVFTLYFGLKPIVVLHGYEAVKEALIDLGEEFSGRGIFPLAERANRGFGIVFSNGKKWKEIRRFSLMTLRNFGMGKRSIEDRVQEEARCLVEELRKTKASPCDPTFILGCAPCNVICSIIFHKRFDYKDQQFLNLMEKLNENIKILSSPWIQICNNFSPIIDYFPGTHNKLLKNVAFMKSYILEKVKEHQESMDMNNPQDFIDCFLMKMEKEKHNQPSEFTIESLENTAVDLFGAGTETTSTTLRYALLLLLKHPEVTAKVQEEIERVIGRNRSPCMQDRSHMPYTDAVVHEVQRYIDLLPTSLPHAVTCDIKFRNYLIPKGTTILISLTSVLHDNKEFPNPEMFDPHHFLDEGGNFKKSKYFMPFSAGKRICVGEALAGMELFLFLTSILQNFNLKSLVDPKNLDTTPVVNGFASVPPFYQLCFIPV
Chain of human AMP-activated Protein Kinase, alpha 1 (AMPKa1), PRKAA1 (gene 5562) (Q13131 whole entry, looked up): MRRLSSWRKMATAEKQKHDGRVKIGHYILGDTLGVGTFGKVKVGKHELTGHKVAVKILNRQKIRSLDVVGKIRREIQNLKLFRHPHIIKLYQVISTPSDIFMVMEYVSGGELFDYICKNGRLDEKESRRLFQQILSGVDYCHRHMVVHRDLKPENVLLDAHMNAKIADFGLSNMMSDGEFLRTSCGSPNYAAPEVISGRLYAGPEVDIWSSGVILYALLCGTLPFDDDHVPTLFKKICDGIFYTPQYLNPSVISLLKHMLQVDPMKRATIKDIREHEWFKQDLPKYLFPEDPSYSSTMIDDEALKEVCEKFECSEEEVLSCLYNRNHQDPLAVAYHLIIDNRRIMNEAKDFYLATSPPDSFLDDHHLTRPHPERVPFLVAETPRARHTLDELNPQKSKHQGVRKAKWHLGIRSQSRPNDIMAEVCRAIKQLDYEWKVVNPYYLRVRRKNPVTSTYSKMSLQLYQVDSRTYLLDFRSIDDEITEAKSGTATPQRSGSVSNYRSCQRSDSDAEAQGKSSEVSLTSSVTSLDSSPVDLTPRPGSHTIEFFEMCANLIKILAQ
Chain of human AKT serine/threonine Kinase 1 (AKT1), AKT1 (gene 207) (P31749 whole entry, looked up): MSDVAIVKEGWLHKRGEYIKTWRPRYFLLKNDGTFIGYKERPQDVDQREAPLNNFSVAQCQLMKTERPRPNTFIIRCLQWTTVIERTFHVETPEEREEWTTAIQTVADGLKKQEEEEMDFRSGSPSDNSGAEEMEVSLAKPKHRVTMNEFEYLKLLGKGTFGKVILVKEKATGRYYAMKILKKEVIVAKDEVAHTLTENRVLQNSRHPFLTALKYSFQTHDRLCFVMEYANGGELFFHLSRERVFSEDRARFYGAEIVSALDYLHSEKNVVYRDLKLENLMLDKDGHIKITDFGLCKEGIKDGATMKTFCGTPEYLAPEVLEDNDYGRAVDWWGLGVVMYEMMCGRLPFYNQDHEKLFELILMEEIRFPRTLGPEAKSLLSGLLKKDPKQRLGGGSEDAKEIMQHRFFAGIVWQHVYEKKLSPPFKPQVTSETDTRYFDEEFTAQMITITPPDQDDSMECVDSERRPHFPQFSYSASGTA
Chain of human Acid Phosphatase 1 (ACP1), ACP1 (gene 52) (P24666 whole entry, looked up): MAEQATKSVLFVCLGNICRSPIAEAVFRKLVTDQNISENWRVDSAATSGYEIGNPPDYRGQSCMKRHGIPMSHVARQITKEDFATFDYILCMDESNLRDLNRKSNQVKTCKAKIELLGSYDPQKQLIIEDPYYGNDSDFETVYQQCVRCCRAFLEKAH
Chain of human AKT serine/threonine Kinase 2 (AKT2), AKT2 (gene 208) (P31751 whole entry, looked up): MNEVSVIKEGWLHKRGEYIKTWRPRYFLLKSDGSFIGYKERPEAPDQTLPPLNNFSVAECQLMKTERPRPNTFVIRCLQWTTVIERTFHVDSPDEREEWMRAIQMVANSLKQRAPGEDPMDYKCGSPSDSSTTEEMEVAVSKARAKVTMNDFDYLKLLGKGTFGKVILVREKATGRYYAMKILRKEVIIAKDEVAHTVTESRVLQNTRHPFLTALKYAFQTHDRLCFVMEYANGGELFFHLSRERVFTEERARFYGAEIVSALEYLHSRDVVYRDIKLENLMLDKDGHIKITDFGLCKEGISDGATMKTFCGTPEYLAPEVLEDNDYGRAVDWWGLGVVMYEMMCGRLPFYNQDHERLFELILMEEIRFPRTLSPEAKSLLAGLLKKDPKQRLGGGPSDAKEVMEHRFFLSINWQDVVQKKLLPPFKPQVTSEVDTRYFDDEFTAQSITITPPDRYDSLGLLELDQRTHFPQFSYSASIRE
Chain of Caspase-1 (Homo sapiens) (P29466 whole entry, looked up): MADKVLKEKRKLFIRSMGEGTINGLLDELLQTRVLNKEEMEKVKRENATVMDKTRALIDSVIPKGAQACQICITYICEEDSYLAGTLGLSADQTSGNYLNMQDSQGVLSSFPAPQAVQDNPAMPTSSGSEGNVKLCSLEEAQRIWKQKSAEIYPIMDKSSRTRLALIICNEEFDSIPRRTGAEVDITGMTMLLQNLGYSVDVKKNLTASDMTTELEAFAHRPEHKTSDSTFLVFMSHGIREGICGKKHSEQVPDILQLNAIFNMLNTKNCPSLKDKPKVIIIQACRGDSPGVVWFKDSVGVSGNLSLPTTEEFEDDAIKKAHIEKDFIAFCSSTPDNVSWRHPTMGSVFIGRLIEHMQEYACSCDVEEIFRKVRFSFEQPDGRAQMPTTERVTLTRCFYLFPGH
Chain of Cytochrome P450 3A4 (Homo sapiens) (P08684 whole entry, looked up): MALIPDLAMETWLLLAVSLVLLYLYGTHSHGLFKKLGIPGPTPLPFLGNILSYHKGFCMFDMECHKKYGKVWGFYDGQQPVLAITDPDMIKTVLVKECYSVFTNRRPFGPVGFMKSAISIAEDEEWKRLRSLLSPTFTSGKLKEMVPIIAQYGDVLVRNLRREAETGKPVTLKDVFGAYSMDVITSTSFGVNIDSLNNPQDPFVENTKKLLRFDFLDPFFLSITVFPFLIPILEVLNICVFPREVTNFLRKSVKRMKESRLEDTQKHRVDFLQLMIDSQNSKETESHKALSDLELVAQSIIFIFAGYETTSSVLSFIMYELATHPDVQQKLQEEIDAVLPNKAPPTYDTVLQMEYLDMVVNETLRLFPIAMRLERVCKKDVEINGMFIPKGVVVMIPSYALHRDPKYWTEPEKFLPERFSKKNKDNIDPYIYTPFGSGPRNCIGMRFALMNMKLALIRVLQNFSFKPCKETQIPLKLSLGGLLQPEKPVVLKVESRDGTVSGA

For `BrCCCCBr`, in test [1], the outcome was inactive.
Consider `O=C(N[C@H]1CN2CCC1CC2)c1ccc2c(c1)OCCO2`, for which the compound was called inactive in test [2], in test [3] and in [1].
With `O=C(Cc1ccccc1)OCCc1ccccc1`, the AC50 in test [1] was 25000 nM (active).
Regarding `CCOC(=O)C(SP(=S)(OC)OC)c1ccccc1` (centres undefined), the AC50 in test [4] was 5000 nM (active).
`[Cl][Sn]([c]1ccccc1)([c]1ccccc1)[c]1ccccc1`: the AC50 in test [5] is 997 nM (active); in test [4], 1250 nM (active).
Regarding `O=c1oc2ccccc2c(O)c1C(CC(O)c1ccc(-c2ccc(Br)cc2)cc1)c1ccccc1` (centres undefined), in test [6], the AC50 was 9450 nM (active).
With `Nc1c(Oc2ccccc2)cc(O)c2c1C(=O)c1ccccc1C2=O`, the results for the AC50 in test [6] and in [1] were 133 nM (active) and 5730 nM (active), respectively.
Take `Oc1ccc(Cc2ccc(O)cc2)cc1`: in [7], the half-maximal activity concentration (AC50) was 321 nM (active).
With `OC(Cc1ccccc1Cl)(Cn1[nH]cnc1=S)C1(Cl)CC1` (centres undefined), the AC50 in test [4] was 689 nM (active).
On to `Cc1cc(C(C)(C)c2ccc(O)c(C)c2)ccc1O`, for which the values for the AC50 in [7] and in test [4] were 942 nM (active) and 1040 nM (active), respectively. Also, the outcome in test [8] was inactive.
As to `CCOC(=O)CCN(SN(C)C(=O)Oc1cccc2c1OC(C)(C)C2)C(C)C`, the concentration at half-maximal activity (AC50) in [4] is 3010 nM (active).
For the compound `N#CCCC(Br)(C#N)CBr` (centres undefined), the half-maximal activity concentration (AC50) in test [5] is 3080 nM (active).
As for `CCOP(=O)(OCC)OC(=CCl)c1ccc(Cl)cc1Cl`, the AC50 in test [4] was 1450 nM (active).
Take `CC(C)O.CC(C)O.OCCN(CCO)CCO.OCCN(CCO)CCO.[Ti]`: the AC50 is 1500 nM (active) in test [2]; 1370 nM (active) in test [9]; 8590 nM (active) in test [10]; 3120 nM (active) in test [3]; 1810 nM (active) in [6]; 3.19 nM (active) in [11]. The concentration at half-maximal activity (AC50) in [1] was 7670 nM (active); in test [12], 3460 nM (active).
For the compound `Clc1cccc(Cl)c1Cl`, the call in test [3] and in test [13] was inactive.
